Measured values from PubChem BioAssay (Tox21).
Inconclusive results are not listed. Activity calls are given as the source filed them. The call rests on the fitted dose curve; in most records, active means well fitted cell-killing curve with a large enough effect in the repeat runs; inconclusive means weak or mixed curves, or effect the other way; inactive means no such curve, though single readings can be large or run the other way.

Assay: qHTS assay to identify small molecule antagonists of the progesterone receptor (PR) signaling pathway - cell viability counter screen (AID 1346798); further: nearly all actives have a fitted effect of over 50% in size
Settings: PR-UAS-bla HEK293T viability, CellTiter-Glo luminescence, 16 h; series mostly up to 92.4 µM; activity change, negative = cytotoxicity: at the top concentration
Text: National Center for Advancing Translational Sciences [NCATS]
NIH Chemical Genomics Center [NCGC]
U.S. Environmental Protection Agency [EPA]
National Institutes of Environmental Health Sciences [NIEHS]
National Toxicology Program [NTP]
U.S. Food and Drug Administration [FDA]
Progesterone receptor (PR), a nuclear hormone receptor, plays an important role in development, metabolic homeostasis and reproduction. It is activated by the steroid hormone progesterone. Endocrine disrupting chemicals (EDCs) and their interactions with steroid hormone receptors like PR causes disruption of normal endocrine function. To identify the compounds that inhibit PR signaling, a PR-UAS-bla GripTite cell line i.e. PR-UAS-bla HEK293T (Invitrogen, Carlsbad, CA, USA) containing a beta-lactamase reporter gene under the control of an UAS response element was used to screen Tox21 10K compound library. The cytotoxicity of the Tox21 compound library against the PR-bla cell line was tested in parallel by measuring the cell viability using CellTiter-Glo assay in the same wells.
Tox21 Assay Protocol Summary:
PR-UAS-bla HEK293T cells were dispensed at 3,000 cells/4 uL of assay medium containing 2% charcoal stripped FBS per well into black wall/clear-bottom 1536-well plates using a Multidrop Combi (ThermoFisher Scientific, Waltham, MA) dispenser. After the assay plates were incubated at a 37C and 5% CO2 for 4 hr, 23 nL of compounds dissolved in DMSO, positive controls or DMSO only was transferred to the assay plate by a Pintool station (Kalypsys, San Diego, CA), followed by addition of 1 uL of R5020 in assay medium using a Flying Reagent Dispenser (FRD, Aurora Discovery, San Diego, CA). The plates were incubated at 37C and 5% CO2 for 16 hr. Then 1 uL of LiveBLAzer B/G FRET substrate was added using a Flying Reagent Dispenser, the plates were incubated at room temperature for 2 hours, and fluorescence intensity was measured by an Envision plate reader (PerkinElmer, Shelton, CT). For cell viability readout that measures cytotoxicity, 4 uL/well of CellTiter-Glo reagent was added into the assay plates using a FRD. After 30 min incubation at room temperature, the luminescence intensity in the plates was measured using a ViewLux (PerkinElmer) plate reader.
On the % scale 0 is the no-effect control and ±100 the full control effect.

| Structure (SMILES) | activity change, negative = cytotoxicity |
| --- | --- |
| CC(CN=Cc1ccccc1O)N=Cc1ccccc1O (stereo not given) | 6.19% (inactive) |
| C=Cc1ccc(C=C)cc1 | -3.6% (inactive) |
| CC(C)(C)c1cc(C=O)cc(C(C)(C)C)c1O | -20% [at 42.5 µM] (inactive) |
| CCC(C)C1N=C(C)C(C)S1 (stereo not given) | 18.8% (inactive) |
| CCCC(=O)OCCC(C)C | 13% (inactive) |
| C=CC(=O)NC(C)(C)C | -7.51% (inactive) |
| O=C(Cl)c1cc(Cl)cc(Cl)c1 | -22.2% (inactive) |
| C[C@H](N)C(=O)N[C@@H](C)C(=O)NC1[C@H]2CN(c3nc4c(cc3F)c(=O)c(C(=O)O)cn4-c3ccc(F)cc3F)C[C@@H]12 (stereo not given in full) | 12.6% [at 42.5 µM] (inactive) |
| C=C[Si](OCC)(OCC)OCC | 2.64% (inactive) |
| CC(Cc1ccccc1)(NC(=O)CN)c1ccccc1 (stereo not given) | -18.9% [at 42.5 µM] (inactive) |
| C1=COCCC1 | 0.295% (inactive) |
| CO[C@@H]1[C@@H](O[C@@H]2O[C@H](C)[C@@H](O[C@H]3C[C@@](C)(O)[C@@H](O)[C@H](C)O3)[C@H](N(C)C)[C@H]2O)[C@@H](CC=O)C[C@@H](C)[C@@H](O[C@@H]2CC[C@H](N(C)C)[C@@H](C)O2)/C=C/C=C/C[C@@H](C)OC(=O)C[C@H]1OC(C)=O | -29.9% [at 42.5 µM] (inactive) |
| CCCN(C1CCN(C(=O)C2CCNCC2)CC1)[C@@H]1CCc2ccc(OC)cc2C1 | -21.4% (inactive) |
| Cc1ccccc1CCO | 3.21% (inactive) |
| CCCCCO | -0.269% (inactive) |
| CC(C)NC(=O)c1ccccc1N | 4.62% (inactive) |
| CCCC1CCOC(C)S1 (stereo not given) | -0.555% (inactive) |
| C[Si](C)(C)O[Si](C)(C)O[Si](C)(C)C | -7.4% (inactive) |
| CCOC(OCC)OCC | 0.718% (inactive) |
| FC1(F)C(F)(F)C(F)(F)C2(F)C(F)(C1(F)F)C(F)(F)C(F)(F)C1(F)C(F)(F)C(F)(F)C(F)(F)C(F)(F)C12F (stereo not given) | -10.9% (inactive) |

| Structure (SMILES) | activity change, negative = cytotoxicity |
| --- | --- |
| COC(=O)c1cc(Cl)ccc1[N+](=O)[O-] | -0.146% (inactive) |
| O=c1[nH]nc(-c2ccc([N+](=O)[O-])o2)o1 | 11.2% (inactive) |
| CC1(C)CC(O)CC(C)(C)N1[O] | -6.94% (inactive) |
| COc1cccc([C@H](O)C2CCN(CCc3ccc(F)cc3)CC2)c1OC | -26.6% (inactive) |
| O=c1[nH][nH]c2ccccc12 | 18.5% (inactive) |
| O=Cc1ccc([N+](=O)[O-])cc1 | 29.5% (inactive) |
| CC(C)CC(C)(C)C | -27.9% (inactive) |
| O=[N+]([O-])c1cccc(I)c1 | 15.3% (inactive) |
| CCc1ccc(C(=O)C(C)CN2CCCCC2)cc1 (stereo not given) | -23.5% [at 42.5 µM] (inactive) |
| CC(C)C/C=C(\C=O)c1ccccc1 | 21.2% (inactive) |
| Cc1ccc(NC=O)c(C)c1 | -13.6% (inactive) |
| Cc1cc(N)n(-c2ccccc2)n1 | 5.99% (inactive) |
| CC(CC(C#N)(c1ccccc1)C(C)C)N(C)C (stereo not given) | 6.93% [at 42.5 µM] (inactive) |
| CCCc1nc(C)c2c(=O)[nH]c(-c3cc(S(=O)(=O)N4CCN(CC)CC4)ccc3OCC)nn12 | 4.71% [at 42.5 µM] (inactive) |
| O=C(O)c1ccncc1 | -0.291% (inactive) |
| O=C(N[C@@H](Cc1ccccc1)[C@@H](O)C(=O)N1C[C@@H](O)[C@@H](O)C1)c1cc2cc(Cl)ccc2[nH]1 | 28.3% (inactive) |
| Clc1cccc(C(c2ccc3nc[nH]c3c2)n2ccnc2)c1 (stereo not given) | 0.332% [at 42.5 µM] (inactive) |
| C=CC(O)CCCCC (stereo not given) | -7.49% (inactive) |
| CCOc1cc(OCC)c(C(C)=O)cc1OCC | -16.6% (inactive) |
| Nc1nc(Cl)nc2c1ncn2[C@H]1C[C@H](O)[C@@H](CO)O1 | 0.175% (inactive) |
